Assay outcomes: PubChem BioAssay, Buhrlage Lab, Dana-Farber Cancer Institute and Novartis Institutes for BioMedical Research (Cambridge, Mass)
Sampled rows, rich in hits. Any-hit rate of the full collection: about 11%.
OTUD3 inh = human OTUD3 deubiquitinase inhibition; purified OTUD3, Ub-rhodamine fluorescence, 2 h; inhibition, % at 25 µM; 47,000 compounds, 0.7% hits; AID 1645858
USP28 block = blocks human USP28 ubiquitin-rhodamine cleavage; Q96RU2; purified USP28, Ub-rhodamine cleavage fluorescence, 30 min; inhibition, % at 25 µM; 47,000 compounds, 3% hits
USP30 block = inhibitors of human USP30 deubiquitinase. 47,000 compounds, 5.3% hits. inhibition, % at 25 µM. purified USP30, Ub-rhodamine cleavage fluorescence. Q70CQ3. AID 1645860
USP17 block = blocks human USP17 ubiquitin-rhodamine cleavage; A8MUK1; purified USP17, Ub-rhodamine cleavage fluorescence, 3 h; inhibition, % at 50 µM; 47,000 compounds, 6.5% hits
Each line names hits and unclear results; the compound was inactive in the other large screens. No stated cut-off is given here; in the data, active means inhibition above about 30%; inactive means the rest.

CCOC(=O)C1CCN(C(=O)c2ccc(CNS(=O)(=O)c3ccc(Cl)cc3)cc2)CC1	USP30 block 32
COc1ccc(-c2ccc(CCC(=O)Nc3c(C)cccc3C)o2)cc1	USP30 block 44
CC(=O)Nc1ccc2nc(NC(=O)C34CC5CC(CC(C5)C3)C4)sc2c1	USP17 block 37.2
O=C(Nc1nccn(-c2ccc3c(c2)CCC3)c1=O)c1ccccc1	none
Cc1cc(C(=O)N2CC(C(=O)Nc3ccc(F)c(Cl)c3)C2)no1	none
Cc1cc(C)n(-c2ccc(C(=O)Nc3cccc(Cl)c3C)nn2)n1	none
COc1cc(C)ccc1NC(=O)COc1cccc2c1OC(C)(C)C2	none
O=C(NC1CCSc2ccc(F)cc21)c1ccccc1F (stereo not drawn)	none
Cc1noc(-c2cc(=O)n(CC(=O)NCc3ccccc3)c3ccccc23)n1	USP17 block 53.4
O=C(Nc1ccc(Cl)cc1)c1c(-c2ccccc2)c2c3n(c(-c4ccc(F)cc4)cn13)CCCC2	none
CC(C)N1CCN(c2ccc3ccc(C(=O)N4CCCN(C)CC4)cn23)CC1	none
Cc1ccc2c(c1)[nH]c1c(N3CCc4ccccc4C3)ncnc12	USP17 block 42.9
O=c1c2ccsc2ncn1Cc1ccccc1F	USP28 block 32.5
O=C(CN1C(=O)CC(c2ccc(F)cc2)=Nc2ccccc21)Nc1ccccc1	USP17 block 38
Cc1cc(C(F)(F)F)nc(-n2cc(-c3ccccc3)nn2)n1	USP17 block 34.5
CN1[C@H]2CCN(Cc3ccc(F)cc3)CC[C@@H]2Oc2ccccc2S1(=O)=O	none
Cc1cc(C)cc(NC(=O)CSc2ccc(-c3ccncc3)nn2)c1	USP30 block 55
O=C(NCCN1CCOCC1)c1[nH]nc2c1CCc1ccccc1-2	none
CNc1nc2c(c(=O)n1Cc1ccccc1)CN(C(=O)Nc1ccccc1)CC2	none
O=C(NCC1(O)CCOc2ccccc21)c1c(F)cccc1Cl (stereo not drawn)	none (no result: USP17 block)
COc1ccc(C2CC(=O)N(c3cccc(F)c3)C(=O)C2)cc1OC	none
COc1ccccc1NC(=O)CSc1nnc(-c2cc3ccccc3n2C)o1	none
CC(=O)Nc1nsc(N2CCC(C(=O)N3CCN(c4ccc(C)cc4)CC3)CC2)n1	none
O=c1c2cnc3nc(-c4ccncc4)nn3c2ccn1C1CCCCC1	none
CN(c1cccc(Cl)c1)S(=O)(=O)c1cccc(C(=O)OCC(=O)N(Cc2ccccc2)C(C)(C)C)c1	none
COc1cc(NC(=O)Cc2ccc3c(c2)OCCO3)c(OC)cc1Cl	USP30 block 45
O=C(NC1=NCCS1)c1cnn(Cc2ccccc2)c1	none
Cn1c(NC(=O)c2cccs2)c(-c2cccc(C(F)(F)F)c2)c(=O)c2ccccc21	none
Nc1cc(-c2ccccc2)nn1-c1nc(-c2cccc(O)c2)cs1	none (no result: USP28 block, USP30 block)
O=C(NC1CCCCC1)c1cccc(S(=O)(=O)N2CC(c3ccccc3)CC2=O)c1 (stereo not drawn)	USP30 block 30.9
COc1ccccc1C1CC(c2ccccc2)N(C(=O)CC(C)C)c2ncnn21 (stereo not drawn)	USP30 block 31
O=S(=O)(Nc1ccc(Oc2ccccc2)cc1)c1ccccc1F	USP28 block 31.7, USP30 block 40.7, USP17 block 34.4
CCCCc1ccc(-c2cc(C(=O)NCCN3CCOCC3)c3cc(Br)ccc3n2)cc1	OTUD3 inh 30, USP30 block 79
Cc1ccc(NC(=O)c2cc3c(s2)CCC3)cc1	USP28 block 37, USP17 block 49
c1ccc2c(c1)CCc1c-2nc2ccccc2c1N1CCOCC1	USP17 block 72
O=C(O)/C=C/c1cc(O)cc(O)c1	none
Cc1ccc(NC(=O)CCc2nnc(C(=O)Nc3ccccc3)s2)cc1C	USP17 block 39
Cc1cc(-c2noc(-c3cccnc3)n2)c2ccccc2n1	USP17 block 40
CCOc1cc2[nH]c(=O)n(CC3CCC(C(=O)NCCc4c[nH]c5ccccc45)CC3)c(=O)c2cc1OCC (stereo not drawn)	USP30 block 37
CC(C)c1nc2sc3c(SCC(=O)N(c4ccccc4)c4ccccc4)ncnc3c2c2c1COC(C)(C)C2	USP30 block 31.9
COc1cccc(N2CCN(C(=O)C3CCN(c4nc(NC(C)=O)ns4)CC3)CC2)c1	USP17 block 69
